BCR signal inh: inhibitors of chronic active B-cell receptor signaling | ABC-DLBCL IkBa-CBG/CBR reporter, luminescence ratio, 4 h | Potency, µM (series often up to 46.1 µM), without a hit: top-dose activity change, negative = inhibition, most hits filed as inhibitors | hit rate 0.05% among 340,000; active = well fitted inhibition curve with a large enough effect in the signal ratio, with a control signal flat, not every such curve was filed as active; inconclusive = small, poorly fitted or top-dose-only effect, or effect the other way, or a change in a side signal; the % refers to the signal ratio;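 also: potency is read from the fitted curve at half-maximal effect; plate controls were basal doxycycline-induced cells for no effect and cells given 10 µM MG132 for full effect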
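Doxycycline induced both beetle luciferases in TMD8 lymphoma cells; IKK-driven degradation limits the IkappaBalpha-fused green signal, while red luminescence normalises for cell number and nonspecific effects. Compounds tested up to 46 uM, 4 hrs.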
DT40 TDP1 no CPT: qHTS for Inhibitors of human tyrosyl-DNA phosphodiesterase 1 (TDP1): qHTS in cells in absence of CPT | Potency, µM (series often up to 46.2 µM), without a hit: at the top dose activity change, negative = growth inhibition, hits mostly inhibitors | DT40 Tdp1-/- hTDP1 cells, no CPT, ATP luminescence, 48 h | AID 686978, 2013 | hit rate 15% among 420,000; also: potency is read from the fitted curve at half-maximal effect; % is scaled to controls: 0 for no effect and ±100 for the full control effect; nearly all actives have a fitted effect of over 55% in size
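Compound effects on proliferation are scored in DT40 Tdp1-/-;hTDP1 cells in the absence of CPT. ATP levels (CellTiter-Glo luminescence) are recorded after a ≥48 hr, 37 °C incubation.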
DT40 TDP1 CPT: growth inhibition of DT40 Tdp1-/-;hTDP1 cells with camptothecin (screen for TDP1 inhibitors). chicken DT40 Tdp1-/-;hTDP1 cells + 20 nM CPT, ATP luminescence, 48 h. Potency, µM (top dose mostly 46.2 µM), for the others: at the top dose activity change, negative = growth inhibition, hits mostly inhibitors. hit rate 12% among 420,000. AID 686979; also: potency is read from the fitted curve at half-maximal effect; % is scaled to controls: 0 for no effect and ±100 for the full control effect; nearly all actives have a fitted effect of over 55% in size
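Chicken DT40 Tdp1-/- cells stably complemented with human TDP1 were seeded at 400 cells/well in medium containing 20 nM camptothecin, exposed to pin-transferred compounds, and grown at 37 °C for at least 48 hr. Viability was read as ATP luminescence.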
SW480 rerep: induces DNA re-replication in SW480 colon adenocarcinoma cells; SW480 DNA re-replication, Hoechst DNA content imaging, 48 h; Potency, µM (series often up to 46.1 µM), for the others: at the top dose re-replication activation, hits mostly activators; hit rate 1.8% among 340,000; AID 624297; also: potency is read from the fitted curve at half-maximal effect; % of control where 0% means no effect; nearly all actives have a fitted effect of over 55% in size
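Image-based DNA-content assay: after two days of treatment, nuclei were labelled with the DNA dye Hoechst and imaged, and hits were compounds raising the count of nuclei showing high fluorescence intensity.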
IL1B secr inh: blocks inflammasome-driven IL-1 beta release | THP-1 LPS/ATP IL-1B secretion, AlphaLISA, 16 h; stronger effect = lower value | activity change, % at 57.5 µM | hit rate 4.7% among 360,000 | AID 743279; in the data active = activity change below about -50%; inconclusive = mostly about -30% to -49%; also: % is scaled to controls: 0 for no effect and ±100 for the full control effect
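THP-1 cells pretreated 1 hr with compounds (up to 57.5 uM final), then stimulated with LPS (250 ng/mL final) plus ATP (1.25 mM final); secreted IL-1B measured by AlphaLISA after 16 hr, decreased signal indicating inhibition.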
MCF10A rerep: inducers of DNA re-replication in MCF 10A breast cells. MCF 10A DNA re-replication, Hoechst nuclear intensity, 48 h. hit rate 2.9% among 350,000. Potency, µM (series often up to 46.1 µM), for inactives: at the highest dose activity, positive = re-replication, hits mostly activators. AID 624296; also: potency is read from the fitted curve at half-maximal effect; % of control where 0% means no effect; nearly all actives have a fitted effect of over 50% in size
The depositor's hits bear a star; ? = inconclusive; . = no result shown; [ ] = another dose, or the depositor's remark. This is a sample that favours compounds with a hit; in the whole collection about 19% have one here. Unless noted, calls follow the shape of the dose curve; as a rule, active = well fitted curve in the direction sought with a large enough effect; inconclusive = small, poorly fitted or top-dose-only effect, or another doubt; inactive = no such curve, though single readings can be large; an effect the other way counts as inactive or inconclusive.

SMILES	BCR signal inh	DT40 TDP1 no CPT	DT40 TDP1 CPT	SW480 rerep	IL1B secr inh	MCF10A rerep
COc1ccc(NC(=O)c2cccc(S(=O)(=O)N3CCCCCC3)c2)cc1	0%	15µM*	?	-4%	-11	5%
Cc1ccc(NS(=O)(=O)c2ccc(-c3coc(C)n3)cc2)c(Cl)c1	.	?	?	.	15	.
Cc1cc(C)cc(C(=O)N(Cc2ccco2)c2c(N)n(Cc3ccccc3)c(=O)[nH]c2=O)c1	-1%	3%	1%	-1%	-18	5%
CN1CCN(C(=O)c2ccccc2NC(=O)c2cccc(Cl)c2)CC1	?	-4%	13%	-2%	0	-8%
O=C(NCC1CCCO1)c1sc2ccccc2c1Cl (configuration not stated)	?	-28%	2%	-6%	-9	-1%
O=S(=O)(c1cccc(C(F)(F)F)c1)n1c(/C=C/c2ccccc2)nc2ccccc21	?	10µM*	8.2µM*	.	.	.
Cc1ccc(S(=O)(=O)N(CCc2ccccc2)CC(=O)Nc2cc(C)ccc2C)cc1	?	16µM*	?	.	.	.
COc1cc(OC)cc(OC(=O)c2ccc3c(=O)n4c(nc3c2)CCC4)c1	-11%	-4%	-3%	-2%	-14	?
Cc1noc(C)c1C(=O)N1CCC1(C)C(=O)NS(=O)(=O)c1cccs1 (configuration not stated)	.	-5%	-25%	.	29	.
COc1cc(C2c3c(-c4ccccc4O)n[nH]c3C(=O)N2CCO)ccc1OCc1ccccc1 (configuration not stated)	.	26µM*	-28%	.	.	.
CC(=O)N1CCN(C(=O)CNC(=O)c2ccc(C)s2)CC1	.	-18%	5%	-5%	4	-2%
COc1ccc(C(=O)Nc2ccc(S(=O)(=O)N3CCCC3)cc2)cc1	3%	-29%	-14%	-2%	-4	9%
Fc1ccc(Nc2nc(NCc3ccccc3)nc3ccsc23)cc1	.	9.2µM*	8.2µM*	.	?	.
Cc1c(N)c(C(C)(C)C)cc(C(C)(C)C)c1[N+](=O)[O-]	1%	?	?	-66%	12	18µM*
COc1cc2c(cc1OC)C1O[C@](c3ccsc3)(C2)Oc2c1c(=O)oc1ccc(F)cc21	26%[9.22 µM]	.	.	.	.	.
COc1cc(/C=N/NC(=O)c2ccc(C)nc2)cc([N+](=O)[O-])c1O	?	-12%	20%	-8%	-9	3%
COc1ccc(-n2ncc3c2CC(C)(C)CC3NC(=O)CN2CCOC2=O)cc1 (configuration not stated)	-2%	?	-49%	4%	-16	-1%
COc1ccc2ccccc2c1CNCc1ccc(C)cc1	2%	?	?	?	-92*	0%
O=c1[nH]c(C2CCN(S(=O)(=O)Cc3ccccc3)CC2)nc2c1nnn2Cc1ccccc1	?	?	?	-7%	-20	10%
CCOc1ccc2[nH]c(=O)c(CN(CCO)C(=O)c3ccc(Br)cc3)cc2c1	-10%	-27%	?	-4%	-7	1%
O=C(N/N=C/c1coc2ccccc2c1=O)c1cn(-c2ccccc2)nc1-c1ccc(F)cc1	-2%	?	?	2%	-2	-5%
CCOc1ccc(/C=C/C(=O)Nc2ccc3nc(N(CC)CC)cc(C)c3c2)cc1OC	.	10µM*	5.2µM*	.	.	.
O=S(=O)(c1ccc2[nH]c3c(c2c1)CCCCC3)N1CCN(c2cccc(Cl)c2)CC1	.	12µM*	18µM*	.	.	.
Cc1cccc(C)c1NC(=O)c1csc2c1CCCC2	.	5.2µM*	3.7µM*	.	.	.
Cc1c(C(=O)N(C)CCCCN2CCOCC2)oc2c(F)cccc12	-5%	-21%	-26%	3%	9	?
